Over roughly 16,000 sequences, “rpm ratio (pull-down/input)” has its median near 0.94; the highest 2% begin near 1.7. Shown is part of a subset that was picked to be rich in the highest values.
These sequences were tested against T1, MBP-FoxP1dN (Mus musculus, UniProt P58462 326-579) (assay: PD-seq (MBP pull-down with sequencing); 20 mM Tris-HCl pH 7.5, 100 mM NaCl, 1.5 mM MgCl2, 0.4 uM protein, 0.1 uM dsDNA library, 30 min, room temperature, amylose pull-down; high values mean tight binding). Conditions: protein: recombinant; tags: His6-MBP; chain copies: 2; dsDNA, one strand shown.
T1 sequence: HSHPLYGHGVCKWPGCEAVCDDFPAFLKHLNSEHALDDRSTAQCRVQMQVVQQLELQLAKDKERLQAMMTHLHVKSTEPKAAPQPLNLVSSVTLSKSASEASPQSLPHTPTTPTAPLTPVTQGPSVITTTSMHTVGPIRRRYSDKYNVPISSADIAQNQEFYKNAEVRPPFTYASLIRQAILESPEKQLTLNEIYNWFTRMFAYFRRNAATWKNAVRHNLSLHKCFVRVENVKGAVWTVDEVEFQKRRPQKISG
In short: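 Binding is given as reads-per-million enrichment, pull-down over input, with replicates pooled. The bait was an N-terminus-lacking mouse FoxP3 or FoxP1 fragment with a His6-MBP tag, expressed in E. coli and used at 0.4 µM with 0.1 µM Klenow-filled degenerate double-stranded DNA library for 30 min at room temperature in Tris pH 7.5 buffer with NaCl and MgCl2. Amylose resin pull-down with three washes was followed by proteinase K release, PCR barcoding and Illumina sequencing.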
In the case of “GATGATTGTTCTCCCAGCTGATGAATTGAAATTATCGAGTAAACAAATTTTCCTAATCTTTCTGTTCAAGCGCCATCTAC”, the binding signal was 1.01 RPM ratio (pull-down/input). In the case of “GATGATTGTTCTCCCAGCTGATGAATTTAACTATTCGAGTAAACAAATTTTCCTAATCTTTCTGTTCAAGCGCCATCTAC”, the binding signal was 0.876 RPM ratio (pull-down/input). With “GATGATTGTTCTCCCAGCTGATGAATTTCAAATATCGAGTAAACAAATTTTCCTAATCTTTCTGTTCAAGCGCCATCTAC” the binding signal was 0.914 RPM ratio (pull-down/input). “GATGATTGTTCTCCCAGCTGATGAATTTGATTGATCGAGTAAACAAATTTTCCTAATCTTTCTGTTCAAGCGCCATCTAC” was tested, and the binding signal was 1.1 RPM ratio (pull-down/input). For “GATGATTGTTCTCCCAGCTGATGAATTTGTACTCTCGAGTAAACAAATTTTCCTAATCTTTCTGTTCAAGCGCCATCTAC”, the binding signal was 1.15 RPM ratio (pull-down/input). In the case of “GATGATTGTTCTCCCAGCTGATGAATTATTACGTTCGAGTAAACAAATTTTCCTAATCTTTCTGTTCAAGCGCCATCTAC”, the binding signal was 1.21 RPM ratio (pull-down/input). In the case of “GATGATTGTTCTCCCAGCTGATGAATTGGCTATATCGAGTAAACAAATTTTCCTAATCTTTCTGTTCAAGCGCCATCTAC”, the binding signal was 0.923 RPM ratio (pull-down/input). “GATGATTGTTCTCCCAGCTGATGAATTTCCTGACTCGAGTAAACAAATTTTCCTAATCTTTCTGTTCAAGCGCCATCTAC” was tested, and the binding signal was 0.753 RPM ratio (pull-down/input). For “GATGATTGTTCTCCCAGCTGATGAATTCGTATTGTCGAGTAAACAAATTTTCCTAATCTTTCTGTTCAAGCGCCATCTAC”, the binding signal was 2.07 RPM ratio (pull-down/input). With “GATGATTGTTCTCCCAGCTGATGAATTGCCGTAATCGAGTAAACAAATTTTCCTAATCTTTCTGTTCAAGCGCCATCTAC” the binding signal was 1.39 RPM ratio (pull-down/input). With “GATGATTGTTCTCCCAGCTGATGAATTGAAAGCATCGAGTAAACAAATTTTCCTAATCTTTCTGTTCAAGCGCCATCTAC” the binding signal was 1.2 RPM ratio (pull-down/input). With “GATGATTGTTCTCCCAGCTGATGAATTTGCCACCTCGAGTAAACAAATTTTCCTAATCTTTCTGTTCAAGCGCCATCTAC” the binding signal was 0.982 RPM ratio (pull-down/input). For “GATGATTGTTCTCCCAGCTGATGAATTAAATTAATCGAGTAAACAAATTTTCCTAATCTTTCTGTTCAAGCGCCATCTAC”, the binding signal was 1.01 RPM ratio (pull-down/input). With “GATGATTGTTCTCCCAGCTGATGAATTTGTCTTCTCGAGTAAACAAATTTTCCTAATCTTTCTGTTCAAGCGCCATCTAC” the binding signal was 1.16 RPM ratio (pull-down/input). “GATGATTGTTCTCCCAGCTGATGAATTCCTAATCTCGAGTAAACAAATTTTCCTAATCTTTCTGTTCAAGCGCCATCTAC” was tested, and the binding signal was 0.834 RPM ratio (pull-down/input). For “GATGATTGTTCTCCCAGCTGATGAATTCTAATAGTCGAGTAAACAAATTTTCCTAATCTTTCTGTTCAAGCGCCATCTAC”, the binding signal was 0.905 RPM ratio (pull-down/input). With “GATGATTGTTCTCCCAGCTGATGAATTTATGTGATCGAGTAAACAAATTTTCCTAATCTTTCTGTTCAAGCGCCATCTAC” the binding signal was 1.21 RPM ratio (pull-down/input). “GATGATTGTTCTCCCAGCTGATGAATTACACTCGTCGAGTAAACAAATTTTCCTAATCTTTCTGTTCAAGCGCCATCTAC” was tested, and the binding signal was 1.15 RPM ratio (pull-down/input). With “GATGATTGTTCTCCCAGCTGATGAATTTATTAAATCGAGTAAACAAATTTTCCTAATCTTTCTGTTCAAGCGCCATCTAC” the binding signal was 1.39 RPM ratio (pull-down/input). In the case of “GATGATTGTTCTCCCAGCTGATGAATTCTAAACATCGAGTAAACAAATTTTCCTAATCTTTCTGTTCAAGCGCCATCTAC”, the binding signal was 2.07 RPM ratio (pull-down/input). For “GATGATTGTTCTCCCAGCTGATGAATTTTAGTTATCGAGTAAACAAATTTTCCTAATCTTTCTGTTCAAGCGCCATCTAC”, the binding signal was 1.18 RPM ratio (pull-down/input). For “GATGATTGTTCTCCCAGCTGATGAATTATTTGTCTCGAGTAAACAAATTTTCCTAATCTTTCTGTTCAAGCGCCATCTAC”, the binding signal was 1.66 RPM ratio (pull-down/input). For “GATGATTGTTCTCCCAGCTGATGAATTTATTTGTTCGAGTAAACAAATTTTCCTAATCTTTCTGTTCAAGCGCCATCTAC”, the binding signal was 2.15 RPM ratio (pull-down/input). In the case of “GATGATTGTTCTCCCAGCTGATGAATTAGCATAGTCGAGTAAACAAATTTTCCTAATCTTTCTGTTCAAGCGCCATCTAC”, the binding signal was 0.88 RPM ratio (pull-down/input). In the case of “GATGATTGTTCTCCCAGCTGATGAATTATGACTGTCGAGTAAACAAATTTTCCTAATCTTTCTGTTCAAGCGCCATCTAC”, the binding signal was 0.934 RPM ratio (pull-down/input). “GATGATTGTTCTCCCAGCTGATGAATTTGTTGGGTCGAGTAAACAAATTTTCCTAATCTTTCTGTTCAAGCGCCATCTAC” was tested, and the binding signal was 1.56 RPM ratio (pull-down/input). For “GATGATTGTTCTCCCAGCTGATGAATTGACTAGTTCGAGTAAACAAATTTTCCTAATCTTTCTGTTCAAGCGCCATCTAC”, the binding signal was 1.08 RPM ratio (pull-down/input). In the case of “GATGATTGTTCTCCCAGCTGATGAATTATATTAATCGAGTAAACAAATTTTCCTAATCTTTCTGTTCAAGCGCCATCTAC”, the binding signal was 1.1 RPM ratio (pull-down/input). With “GATGATTGTTCTCCCAGCTGATGAATTACCTACCTCGAGTAAACAAATTTTCCTAATCTTTCTGTTCAAGCGCCATCTAC” the binding signal was 0.913 RPM ratio (pull-down/input). For “GATGATTGTTCTCCCAGCTGATGAATTTTTTTGATCGAGTAAACAAATTTTCCTAATCTTTCTGTTCAAGCGCCATCTAC”, the binding signal was 0.955 RPM ratio (pull-down/input). “GATGATTGTTCTCCCAGCTGATGAATTATCGGTATCGAGTAAACAAATTTTCCTAATCTTTCTGTTCAAGCGCCATCTAC” was tested, and the binding signal was 1.02 RPM ratio (pull-down/input). For “GATGATTGTTCTCCCAGCTGATGAATTGGTCAGGTCGAGTAAACAAATTTTCCTAATCTTTCTGTTCAAGCGCCATCTAC”, the binding signal was 0.794 RPM ratio (pull-down/input).

— paper PMC12820563, “FoxP3 forms a head-to-head dimer in vivo and stabilizes its multimerization on adjacent microsatellites”
